Among the data in PubChem BioAssay (EPA / NIEHS) are outcome and AC50 values, retold here.

SMILES strings stand for the structures. Results filed as inconclusive are left out. The source made the active and inactive calls. Rule for the calls, unless noted: active = hit-call score of the fitted dose curve at least 0.9, where 1 is the maximum; inconclusive = response in the unintended direction; inactive = score below 0.9.

Test [1] can be described thus: Tanguay_ZF_120hpf_PE_legacy: (Legacy) Oregon State University Tanguay Lab 120 Hour Post-fertilization zebrafish Assay for Pericardial Edema (AID 2283640).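 For AC50: potency for increased incidence of pericardial edema versus DMSO baseline.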 The method in brief: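 Tropical 5D wild-type zebrafish embryos were exposed statically to 120 hpf at 28C, sealed and foil-covered, in 0.64% DMSO final. Pericardial edema was scored present/absent by brightfield microscopy; dead embryos were not scored.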

Test [2] is described as follows: Tanguay_ZF_120hpf_BRAI_legacy: (Legacy) Oregon State University Tanguay Lab 120 Hour Post-fertilization zebrafish Assay for Brain Malformation (AID 2283641). The method in brief: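 Tropical 5D wild-type zebrafish embryos were exposed statically in sealed, foil-covered plates at 28C until 120 hpf, with 0.64% (vol/vol) final DMSO. Brain malformation was scored present/absent by brightfield microscopy, relative to DMSO baseline.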

Test [3] in a line: Tanguay_ZF_120hpf_SOMI_legacy: (Legacy) Oregon State University Tanguay Lab 120 Hour Post-fertilization zebrafish Assay for Somite Malformation (AID 2283647). The method in brief: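 Tropical 5D wild-type zebrafish embryos, dechorionated with pronase at 4 hpf, were placed singly at 6 hpf and statically exposed until 120 hpf at 28C in 0.64% DMSO. Somite malformation was scored present/absent by brightfield microscopy versus DMSO.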

Test [4] is described as follows: Tanguay_ZF_120hpf_CFIN_legacy: (Legacy) Oregon State University Tanguay Lab 120 Hour Post-fertilization zebrafish Assay for Caudal Fin Malformation (AID 2283649). The method in brief:
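Tropical 5D wild-type embryos, dechorionated with pronase at 4 hpf, were placed singly in wells at 6 hpf and statically exposed to compound at 28C until 120 hpf (0.64% DMSO). Caudal fin malformation was scored present/absent by brightfield microscopy.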

Test [5] in a line: Tanguay_ZF_120hpf_CIRC_legacy: (Legacy) Oregon State University Tanguay Lab 120 Hour Post-fertilization zebrafish Assay for Circulatory Malformation (AID 2283651). The method in brief:
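Binary circulatory-malformation call at 120 hpf via brightfield imaging, relative to DMSO controls. Embryos (5D strain, chorion removed) received static, light-shielded exposure at 28C.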

Test [6] can be described thus: Tanguay_ZF_120hpf_SWIM_legacy: (Legacy) Oregon State University Tanguay Lab 120 Hour Post-fertilization zebrafish Assay for Swim Bladder Malformation (AID 2283654).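 Note: swim bladder malformation in each larva scored yes or no under brightfield.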 The method in brief: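 Static waterborne exposure of single dechorionated Tropical 5D zebrafish embryos, 6–120 hpf, 28C, 0.64% DMSO final. Read-out: swim bladder malformation, present/absent, relative to DMSO negative control; trimethyltin chloride 5uM served as positive control.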

Test [7] in a line: Tanguay_ZF_120hpf_TRUN_legacy: (Legacy) Oregon State University Tanguay Lab 120 Hour Post-fertilization zebrafish Assay for Truncated Body (AID 2283655). The method in brief:
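Tropical 5D wild-type embryos, dechorionated with pronase at 4 hpf, were placed singly in wells at 6 hpf and statically exposed at 28C until 120 hpf, final DMSO 0.64%. Truncated body was scored present/absent by brightfield microscopy.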

Test [8] is described as follows: Tanguay_ZF_120hpf_PIG_legacy: (Legacy) Oregon State University Tanguay Lab 120 Hour Post-fertilization zebrafish Assay for Pigmentation Malformation (AID 2283650). The method in brief: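 Endpoint is incidence of abnormal pigmentation at 120 hpf in dechorionated 5D zebrafish exposed singly from 6 hpf at 28C, DMSO vehicle at 0.64%. Embryos dying by 24 or 120 hpf are excluded from scoring.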

Read-out in test [9]: kallikrein-3 (KLK3), KLK3 (gene 354)
In words: LTEA_HepaRG_KLK3: Life Technologies and Expression Analysis (LTEA) Assay for kallikrein-3 (KLK3) using HepaRG (AID 2283652; active = hit-call score of the fitted dose curve at least 0.9, where 1 is the maximum; inactive = score below 0.9). Particulars: mRNA level, 48 h; actives raise or lower the signal. The method in brief:
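KLK3 transcript levels were measured by TaqMan qRT-PCR with normalisation to three housekeeping genes. HepaRG cultures received chemicals for 48 h at up to 100 uM (half-log, 8 points, 0.5% DMSO vehicle), fitted in both directions against DMSO.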

Test [10] is described as follows: Tanguay_ZF_120hpf_PFIN_legacy: (Legacy) Oregon State University Tanguay Lab 120 Hour Post-fertilization zebrafish Assay for Pectoral Fin Malformation (AID 2283648).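 Note: each larva judged yes or no for fin defect by brightfield with dead larvae skipped.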 The method in brief:
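Scoring of pectoral fin malformation was binary, made at 120 hpf on larvae exposed statically from 6 hpf after enzymatic chorion removal. Activity was fitted upward relative to DMSO controls at 0.64% (vol/vol).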

For `CC1=NNC(=O)N(/N=C/c2cccnc2)C1`, the result in test [1], in test [2], in [3], in test [4], in [5] and in [6] was inactive. In addition, the molecule was classed as inactive in [7].
Turning to `CSc1nnc(C(C)(C)C)c(=O)n1N`, the molecule was called inactive in [1], in test [2], in test [3], in test [4], in test [5] and in test [6]. In addition, the outcome in [7] was inactive.
Consider `CCCSP(=O)(OCC)Oc1ccc(Br)cc1Cl` (configuration not stated), for which the result in test [1], in test [2], in [3], in [4], in [8] and in test [6] was inactive. For the same molecule, the molecule was classed as inactive in [7].
Take `CCOC(=O)COc1cc(-c2nn(C)c(OC(F)F)c2Cl)c(F)cc1Cl`: the outcome in [2], in [3], in test [4], in [8], in test [5] and in test [7] was inactive.
With `CCCCOC(=O)[C@@H](C)Oc1ccc(Oc2ccc(C#N)cc2F)cc1`, the outcome in test [1], in test [4], in test [8] and in test [7] was inactive.
Consider `CCOP(=S)(OCC)Oc1ccc([N+](=O)[O-])cc1`, for which the result in test [1], in test [2], in [3], in [4], in test [6] and in test [7] was inactive.
With `COc1cccc(C(=O)NN(C(=O)c2cc(C)cc(C)c2)C(C)(C)C)c1C`, the result in test [1], in test [2], in [3], in [8], in [5] and in test [6] was inactive. The outcome in [7] was inactive.
With `O=[N+]([O-])c1cc(C(F)(F)F)c(Cl)c([N+](=O)[O-])c1Nc1ncc(C(F)(F)F)cc1Cl`, the result in [1], in test [2], in test [4], in test [8], in test [5] and in test [6] was inactive. In addition, the molecule was classed as inactive in test [7].
For the molecule `CCOP(=O)(SC(C)CC)N1CCSC1=O` (configuration not stated), the molecule was classed as inactive in test [1], in [2], in test [4], in [8], in [5] and in test [6]. Moreover, the outcome in test [7] was inactive.
As for `CNC(=O)Oc1cccc2c1OC(C)(C)O2`, the molecule was called inactive in test [1], in test [2], in test [3], in test [4], in test [8] and in test [9]. Also, the molecule was classed as inactive in [6] and in test [7].
Usually AC50 stands for the concentration giving half of the maximal activity seen. Consider `CC(C1CC1)C(O)(Cn1cncn1)c1ccc(Cl)cc1` (configuration not stated), for which the AC50 in [1] was 15.1 µM (active); in [2] it was 22.6 µM (active); in [10] it was 25.9 µM (active); in [6], 32.6 µM (active). For the same molecule, the call in [4], in test [8], in test [5] and in test [7] was inactive.
Take `COP(=O)(OC)SCn1c(=O)oc2cc(Cl)cnc21`: the AC50 in [1] is 11.2 µM (active). The call in test [2], in test [3], in test [4], in [8], in test [5] and in test [6] was inactive. The call in [7] was inactive.
Turning to `CCCOc1nn(C(=O)NS(=O)(=O)c2ccccc2C(=O)OC)c(=O)n1C`, the molecule was classed as inactive in test [1], in [4] and in test [6].
In the case of `CCNc1nc(Cl)nc(NC(C)(C)C#N)n1`, the molecule was called inactive in test [1], in test [2], in test [10], in test [4], in test [8] and in [5]. Besides, the call in test [6] and in test [7] was inactive.
Take `CCCSP(=O)(OCC)SCCC`: the result in test [1], in test [3], in [4], in [8], in test [5] and in [6] was inactive. The molecule was called inactive in test [7].
Turning to `Cc1cc(C2CC2)nc(Nc2ccccc2)n1`, the outcome in test [1], in [2], in test [4], in test [5], in test [6] and in test [7] was inactive.
Take `CN(C)[C@@H]1C(=O)C(C(N)=O)=C(O)[C@@]2(O)C(=O)C3=C(O)c4c(O)cccc4[C@@](C)(O)[C@H]3[C@H](O)[C@@H]12`: the molecule was called inactive in test [1], in test [2], in test [3], in [4], in test [5] and in test [7].
As to `CCOP(=S)(OCC)Oc1cc(C)nc(C(C)C)n1`, the molecule was classed as inactive in test [1], in test [10], in test [4], in test [8], in [5] and in test [7].
Consider `CCOP(=S)(OCC)SCCSCC`, for which the outcome in test [1], in test [2], in test [4], in test [5], in test [6] and in test [7] was inactive.
Take `N#CSCSC#N`: the molecule was called inactive in test [1], in test [3], in [4], in [5], in [6] and in test [7].
In the case of `O=C(O)c1cc(Oc2ccc(C(F)(F)F)cc2Cl)ccc1[N+](=O)[O-]`, the molecule was classed as inactive in test [1], in [2], in [4], in [8], in test [5] and in test [6]. For the same molecule, the molecule was called inactive in test [7].
On to `CC(=NC#N)N(C)Cc1ccc(Cl)nc1`, for which the outcome in test [2], in test [3], in [10], in test [4], in test [8] and in [5] was inactive. For the same molecule, the result in test [6] and in test [7] was inactive.
As to `CCc1cccc(CC)c1N(COC)C(=O)CCl`, the call in test [1], in test [2], in [3], in [8], in test [5] and in test [6] was inactive. For the same molecule, the molecule was classed as inactive in [7].
